Experimental data from the supplement of paper PMC12632987.

Biological target: GABARAPL2, P60520
Assay: median log2 fold change of GCK-ALFA target abundance (FLAG IP / Myc IP barcode read proportion) (log2 ratio); each designed protein is fused to an ALFA-tag nanobody in HEK293 cells to bring the named protein to FLAG-tagged glucokinase (GCK); Myc marks an untargeted standard; higher = target protein stabilised (more abundant)
Conditions: target protein: 3xFLAG-MCP-GCK-ALFA reporter; HEK293 landing pad (RPLP)
Summary of the method: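 An ALFA-nanobody-fused binder library was recombined into HEK293 landing-pad cells and induced with 2 μg mL^−1 doxycycline. Cells were transfected with a plasmid expressing a FLAG-tagged target and a Myc-tagged standard. After 48 h, lysates underwent anti-FLAG and anti-Myc immunoprecipitation, and circular RNA barcodes were reverse transcribed, amplified and sequenced. Target abundance is the per-binder median log2 ratio of FLAG to Myc barcode read proportions. Barcodes needed ≥10^−7 proportion in both replicates, binders ≥3 barcodes per replicate, and a 10^−6 pseudocount was added; the two replicates were pooled.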

GABARAPL2, P60520, sequence (P60520 whole entry, the tested form may be a part): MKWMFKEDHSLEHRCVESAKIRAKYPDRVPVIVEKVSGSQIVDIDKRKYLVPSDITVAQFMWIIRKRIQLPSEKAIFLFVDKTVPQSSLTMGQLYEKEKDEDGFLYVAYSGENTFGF

Binder | median log2 fold change
GBRAPL2_53_7357 (protein) MLRLSIAHPDPAVVAEALRRIFEILREAGVEAEVVVTLEDGTVVRLTGDLDEIEARVTELAAKQPVLVDIYMPDSAEETVEEMEDAALDAGATVSVERVP | 0.126
GBRAPL2_53_7358 (protein) MLVVEIAHPDPAVVKEAAKKILAVIKEDGVEAKVTVTTENGEVKVLTGDIDKIEAEVTALAAKQPVLISIELPDSAEETVEKMEDIALEAGATVSVYREP | 0.217
GBRAPL2_53_7359 (protein) MIEIDIAHPDKAVVKEAADKIFDVVEENGVEVEVTVTDENGTVTKLTGSVEEIREKVTAMAAKQPVLITIKLPDSAKETAEKIEDIALEKGATVSREELE | 0.276
GBRAPL2_53_7360 (protein) MIVIDIAHPDKEVVKKAAEKIFDIVKEAGVEVEVTVTTEDGKVEKLTGSVDDIKAKVTELAAKQPVLIEITLPDSAKETAEKIVDVALEEGATVSVEELE | 0.111
GBRAPL2_53_7361 (protein) MIEIDIAHPDPAVVKKAAEKIFDVAEENGVEVEVEVTTEDGTVTRLTGSIEEIREKVTAMAAKQPVLITIYLPDEAEETAEEIEDIALEEGATVSREVLP | 0.219
GBRAPL2_53_7362 (protein) MWLVEVEHPDKEKLLKAAKEIFKIAKENGLKVTVKFVKEDGTVEEKTLNAEEALKYVEEKVKEGDVILEIELPDSLEEAKEKIIDAAAKHGAVVSVEELE | 0.16
GBRAPL2_53_7363 (protein) MYEVEVEHPDKEKLLRAAEKIAEIAEKHGLKITVTFVKEDATVEVHTADAKEALKIAKENIEKGDVILTVRLPDSLEEVREELIDAAAEEGAVVSVTELP | 0.174
GBRAPL2_53_7364 (protein) MYLVEVEHPDKEKLLKAAEEIAKIAKKHNLKITVIFVKEDGTVERYTANAEEALKIAKEWIEKGDVILEVKLPDSLEEVKEEIIDAAAKNGAVVSVEELE | 0.221
GBRAPL2_53_7365 (protein) MTLVEVEHVDPEKMRAAAKKIAEVAKKHGLKIKVVFVDDEANVTEVTANAEEALKIAEEWIEKGHVILEVELPDDLEEVKEEIIDIAAEEGAVVSVEELE | 0.0119
GBRAPL2_53_7366 (protein) MTEVEIEHPDKEKMLKAAKKVFELVKERNLKVTVIYVDENANVTRVTANAEEALKIAEEWIEKGDVILEVILPDSEEELKEKIIDIAAENGAVVSVEELE | -0.0323
GBRAPL2_53_7367 (protein) MTLVEVEHPDKEKLLKAAEKIAEIAKKLGVNITVIFVKSDGSVERFTANAEEALKIAREKIKEGDVIIEVELEDSQEEALEEIIDAAAEAGAVVSVEKLP | 0.299
GBRAPL2_54_7368 (protein) MIEVEITVVMKRENFLKHKELIKKILLEKVEELKKEHPDLIEKILEIEEEEYPDVGLLSIKILAKPEAEDLIRDLAEEIQKELEKKTGEKVHVVVAFGEL | -0.39
GBRAPL2_54_7369 (protein) MKIVEVTFVAEREFFLANRERIRAAALATYAELRKRLPDKVGELLSEEYSETPDYGSLSLDIEVDESALDEVIDAFEATRDALSAELGHPVHVVIGIGDK | -0.231
GBRAPL2_54_7370 (protein) ETIIEIEATFIAEGSEEELEEVEKVALEKLAELSEKLKKEFGAESEISSERENGVLSVTVKITTKKEDLDKVLDLLEETRDEISKETGKKVSLVIGIKEL | -0.0409
GBRAPL2_54_7371 (protein) ETTVEIEATFLAEGTPEELARVRAVALEELEELKKELKEKFGAESEISAEEEDGVLSVTVTITTKKENLDEVLDLLEATRDRIAARTGLPVALVIGIKEL | -0.0591
GBRAPL2_54_7372 (protein) MTIVEIEATFIAEGSDEELERIEEVALRELKKLAERLKKEFGAESEISSEREDGVLSVTVKITTEKENVDEVLDLLEETRERISRETGRPVSLVIGIKEL | 0.186
